Assay results as given in PubChem BioAssay AID1159580 (chemical genetic matrix, 2015).
In all, about 5,500 compounds went through this assay and about 2,000 (36%) were called active. Inconclusive results (about 18%) are left out. No stated cut-off is given here; in the data, active means normalized growth mostly below about 0.91 (no sharp cut-off); inconclusive means no clear call, values can overlap the other calls; inactive means mostly above about 0.92. This is one part of the list.

Assay: chemical genetic growth profiling, strain panel (AID 1159580);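 further: tested at 20 µM; growth read once vehicle control cultures reached saturation at 30 °C; 1 = growth at the plate median or of vehicle wells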
Details: S. cerevisiae deletion strains, growth OD

Measured: normalized growth

O=C(Nc1ccc(F)cc1F)c1cc(Cl)c(-n2cccc2)c(Cl)c1
inactive: locus YAR019C, strain CDC15, stronger effect = lower value 0.975 | locus YBL105C, strain PKC1, stronger effect = lower value 0.972 | locus YBR135W, strain CKS1, stronger effect = lower value 0.971 | locus YBR136W, strain MEC1, stronger effect = lower value 0.969 | locus YBR160W, strain CDC28, stronger effect = lower value 0.973 | locus YDL017W, strain CDC7, stronger effect = lower value 0.974 | locus YDL028C, strain MPS1, stronger effect = lower value 0.969 | locus YDL101C, strain DUN1, stronger effect = lower value 0.984 | locus YDL108W, strain KIN28, stronger effect = lower value 0.974 | locus YDL132W, strain cdc53, stronger effect = lower value 0.976 | locus YDL214C, strain PRR2, stronger effect = lower value 0.942 | locus YDR052C, strain DBF4, stronger effect = lower value 0.98 | locus YDR054C, strain cdc34, stronger effect = lower value 0.961 | locus YDR226W, strain ADK1, stronger effect = lower value 0.97 | locus YDR477W, strain SNF1, stronger effect = lower value 0.936 | locus YER123W, strain YCK3, stronger effect = lower value 0.905 | locus YER133W, strain GLC7, stronger effect = lower value 0.898 | locus YFL009W, strain cdc4, stronger effect = lower value 0.97 | locus YFL029C, strain CAK1, stronger effect = lower value 0.967 | locus YFR003C, strain YPI1, stronger effect = lower value 0.975 | locus YFR019W, strain FAB1, stronger effect = lower value 0.944 | locus YFR028C, strain CDC14, stronger effect = lower value 0.977 | locus YGR040W, strain KSS1, stronger effect = lower value 0.94 | locus YGR052W, strain FMP48, stronger effect = lower value 0.984 | locus YGR092W, strain DBF2, stronger effect = lower value 0.942 | locus YHR079C, strain IRE1, stronger effect = lower value 0.864 | locus YHR082C, strain KSP1, stronger effect = lower value 1.05 | locus YHR205W, strain SCH9, stronger effect = lower value 0.911 | locus YIL147C, strain SLN1, stronger effect = lower value 0.976 | locus YJL095W, strain BCK1, stronger effect = lower value 0.866 | locus YJL128C, strain PBS2, stronger effect = lower value 0.953 | locus YJL157C, strain FAR1, stronger effect = lower value 0.934 | locus YJR016C, strain ILV3, stronger effect = lower value 0.985 | locus YJR066W, strain TOR1 (second series), stronger effect = lower value 0.869 | locus YJR066W, strain TOR1, stronger effect = lower value 0.993 | locus YKL048C, strain ELM1, stronger effect = lower value 0.953 | locus YKL067W, strain YNK1, stronger effect = lower value 0.928 | locus YKL101W, strain HSL1, stronger effect = lower value 0.929 | locus YKL193C, strain SDS22, stronger effect = lower value 0.983 | locus YKL203C, strain TOR2, stronger effect = lower value 0.968 | locus YLR133W, strain CKI1, stronger effect = lower value 0.942 | locus YLR403W, strain SFP1, stronger effect = lower value 0.902 | locus YML070W, strain DAK1, stronger effect = lower value 0.925 | locus YMR001C, strain CDC5, stronger effect = lower value 0.973 | locus YMR205C, strain PFK2 (second series), stronger effect = lower value 0.959 | locus YMR277W, strain FCP1, stronger effect = lower value 0.963 | locus YNL006W, strain LST8, stronger effect = lower value 0.977 | locus YNL020C, strain ARK1, stronger effect = lower value 0.911 | locus YNL161W, strain CBK1, stronger effect = lower value 0.967 | locus YNL183C, strain NPR1, stronger effect = lower value 0.951 | locus YNL207W, strain RIO2, stronger effect = lower value 0.97 | locus YNL222W, strain SSU72, stronger effect = lower value 0.977 | locus YNL307C, strain MCK1 (second series), stronger effect = lower value 0.926 | locus YOL078W, strain AVO1, stronger effect = lower value 0.981 | locus YOL136C, strain PFK27, stronger effect = lower value 0.925 | locus YOR061W, strain CKA2, stronger effect = lower value 0.926 | locus YOR119C, strain RIO1, stronger effect = lower value 0.999 | locus YOR231W, strain MKK1, stronger effect = lower value 0.88 | locus YOR329C, strain SCD5, stronger effect = lower value 0.968 | locus YPL031C, strain PHO85, stronger effect = lower value 0.922 | locus YPL153C, strain RAD53, stronger effect = lower value 0.928 | locus YPL204W, strain HRR25, stronger effect = lower value 0.908 | locus YPL209C, strain IPL1, stronger effect = lower value 0.975 | locus YPR025C, strain CCL1, stronger effect = lower value 0.968 | locus YPR106W, strain ISR1, stronger effect = lower value 0.978 | locus YPR111W, strain DBF20, stronger effect = lower value 0.962 | strain NNK1, stronger effect = lower value 0.977 | strain TSCII, stronger effect = lower value 0.968
active: locus YHR030C, strain SLT2, stronger effect = lower value 0.784 | locus YLR113W, strain HOG1, stronger effect = lower value 0.788 | locus YPL256C, strain CLN2, stronger effect = lower value 0.829
